The panel holds about 79,000 compounds, 15% with a hit somewhere; the sample as a whole holds those more often. Values without a mark were called inactive. Active and inactive are the calls of the source. Cut-off read from the data, not from the text of the source: active = growth inhibition above about 70%; inactive = the rest.
Key:
[1] = NCI Yeast Anticancer Drug Screen. Data for the rad50 strain (AID 155);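 note: 0% = growth of vehicle-only cultures of the same strain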; settings: S. cerevisiae rad50 strain growth inhibition; at 50.0 µM; stronger effect = higher value
How it was run: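 Genetically altered yeast (DNA repair pathway); compound treatment; growth inhibition vs vehicle ctrl.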

[2] = NCI Yeast Anticancer Drug Screen. Data for the mec2-1 strain (AID 157); settings: S. cerevisiae mec2-1 strain, at 50.0 µM, stronger effect = higher value
How it was run: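 Mutant yeast (mec2-1) grown with compound; growth inhibition relative to vehicle control reported.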

[3] = NCI Yeast Anticancer Drug Screen. Data for the sgs1 mgt1 strain (AID 161);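 note: 0% = growth of cultures given vehicle only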; settings: S. cerevisiae sgs1 mgt1 strain, at 50.0 µM, stronger effect = higher value
How it was run: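 Growth of a repair-deficient yeast mutant was monitored after compound treatment and expressed as inhibition relative to vehicle-treated cultures.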

[4] = NCI Yeast Anticancer Drug Screen. Data for the cln2 rad14 strain (AID 165);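 note: 0% = growth equal to vehicle treated cultures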; settings: S. cerevisiae cln2 rad14 strain, at 50.0 µM, stronger effect = higher value
How it was run: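 Readout is yeast growth inhibition versus vehicle-treated controls, using a strain with cln2 and rad14 alterations exposed to compound.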

[5] = NCI Yeast Anticancer Drug Screen. Data for the bub3 strain (AID 167); settings: S. cerevisiae bub3 mutant strain, at 50.0 µM, stronger effect = higher value
How it was run: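 Yeast carrying a defined mutation is treated with each compound, and growth is compared with that of vehicle-exposed cells to give inhibition.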

[6] = NCI Yeast Anticancer Drug Screen. Data for the mlh1 rad18 strain (AID 175); settings: S. cerevisiae mlh1 rad18 strain growth inhibition; at 50.0 µM; stronger effect = higher value
How it was run: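 Genetically defined yeast (DNA repair-deficient) exposed to compounds; growth inhibition determined relative to vehicle.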

Row | Compound | growth inhibition [1] | growth inhibition [2] | growth inhibition [3] | growth inhibition [4] | growth inhibition [5] | growth inhibition [6]
1 | CNC1=C(Sc2ccc(Cl)cc2)C(=O)c2ccccc2C1=O | -0.4% | 19.4% | 1.45% | 3.25% | 2.75% | 0.35%
2 | C[S+](C)c1ccc(Cl)cc1 | -1.45% | -6.65% | -21.2% | 17.9% | 11.3% | 8.25%
3 | CC1=NN(c2ccc(S(=O)(=O)O)cc2)C(=O)C1N=Nc1ccc(C)c(S(=O)(=O)Nc2ccccc2)c1 (stereo unspecified) | 5.95% | -17.9% | 8% | 15% | 5.45% | 10.8%
4 | O=C1c2ccccc2-c2cc(Br)c(NC(=O)C3CCCCC3C(=O)O)cc21 (stereo unspecified) | 0.2% | 3.55% | 20.6% | 25.8% | -1.2% | 3.6%
5 | CCOP(=O)(OCC)/C(=C/NC(=S)c1cccnc1)C(=O)OC | -11% | -1% | -13% | -7.75% | 17.6% | -2.2%
6 | COc1ccc2ccc3nonc3c2c1 | 17.1% | 4.7% | 9% | -40.5% | 6.4% | 1.45%
7 | CC1(C)[C@@H]2C[C@H]1C(Cc1ccccc1C[C@H]1c3cc(-c4ccccn4)ncc3[C@H]3C[C@@H]1C3(C)C)c1cc(-c3ccccn3)ncc12 (stereo partly specified) | 43.3% | 39.3% | 10.4% | 24.4% | 12.2% | -32.4%
8 | c1ccc(CNc2ncncc2-c2ccccc2)cc1 | 2.75% | 3.85% | 17.4% | 9.1% | 1.6% | 5.15%
9 | CCOC(O)C(F)(F)F (stereo unspecified) | 9.2% | -0.7% | 10.6% | 15.8% | 0.45% | 13.2%
10 | CCCCCCCCCCCCC(CC)(C(=O)OCC)C(=O)OCC | -1.6% | -0.6% | 13% | -59.5% | 1.15% | -2%
11 | NC1=NC(c2ccccc2)C2=C(N1)C(=O)N(Cc1ccccc1)C2 (stereo unspecified) | 5.65% | -6.25% | -0.8% | -18.9% | -16.8% | 3.15%
12 | O/N=C1/CCCc2nonc21 | -18.6% | -3.15% | -0.3% | 4.35% | -8.2% | -6.5%
13 | CC(C)(Br)CS(=O)(=O)c1ccccc1 | 38.1% | 5.85% | 29.1% | -20.2% | 14.1% | 29.5%
14 | NC(N)=NS(=O)(=O)c1ccc(NC(=O)c2cccc3c(N)c4ccccc4nc23)cc1 | 5.35% | 5.95% | -0.2% | 8.65% | -9% | -10.2%
15 | COC(OC)c1cccnc1C | -25.6% | 16.8% | -25.1% | 6.65% | -23.5% | 7.7%
16 | CCOC(=O)C12CCCC1(O)N(NC(=O)c1ccccc1)C(C)=C2C(=O)OC (stereo unspecified) | 10.8% | 21.6% | 6.3% | -56.5% | 2.95% | -10.2%
17 | CC(C)(C)NC(=O)Oc1ccccc1C(N)=O | 4.4% | -3.45% | -5.2% | -78.4% | 4.9% | -11.7%
18 | Cc1cccc(C)c1NC(=S)N(CCC#N)Cc1ccccc1 | 6.8% | 1.45% | 1.9% | -4.55% | 12.3% | -11.1%
19 | CC1CN=C(N(C(=O)Nc2ccc(Cl)cc2)c2cccc(Cl)c2)S1 (stereo unspecified) | -30.9% | -13.7% | -50.1% | -8.75% | -14.8% | -52%
20 | Cc1ccccc1NC(=O)CS | 17.6% | 31.9% | 31.2% | -21% | 29.2% | 33.2%
21 | c1ccc(Nc2ccc3ccccc3n2)cc1 | 40.6% | 4.75% | 40.5% | 14% | -1.8% | 16.4%

Row | Compound | growth inhibition [1] | growth inhibition [2] | growth inhibition [3] | growth inhibition [4] | growth inhibition [5] | growth inhibition [6]
22 | C1CCCCC/C2=C(\CCCC1)CSCCCS2 | -25.8% | -19.9% | -16.1% | -14.6% | 0.55% | -36.5%
23 | O=C(Nc1ccccc1Br)c1ccc(F)cc1 | -0.9% | 3.1% | -11.3% | -18.4% | 14.8% | 14.6%
24 | CC(C)(C)N1COCC(COc2ccc(Cl)cc2)OC1 (stereo unspecified) | -13.3% | -3.5% | 4.95% | 11.4% | -16.1% | 24.8%
25 | CC(C)(CCC(C)(C)c1ccccc1)c1ccccc1 | -2.7% | -35.7% | -9.2% | -9.75% | -17.9% | -8.25%
26 | CNC(=O)NC1NC(=O)N(C)C1=O (stereo unspecified) | 0.3% | -12.7% | -0.4% | -14.6% | -0.45% | -12.7%
27 | CCOC(=O)C(C(=O)OCC)C(c1ccccc1)c1ccccc1OC (stereo unspecified) | 6.9% | 12% | 4.15% | 17% | 12.3% | -9.55%
28 | CCOC(=O)C1(C)OC1c1ccc([N+](=O)[O-])cc1 (stereo unspecified) | -16.3% | 5.45% | -4.5% | -15.6% | -9.85% | -9.85%
29 | CCOC(=O)CC1CC2c3cc(OC)c(OC)cc3CCN2CC1CC (stereo unspecified) | 3.1% | 12.8% | -6.7% | -5.25% | 1.95% | 13.8%
30 | CCn1c(=O)c2c3cc(OC(C)=O)ccc3oc2c2ccc(OC(C)=O)cc21 | -23.3% | -24.4% | -6.8% | 10.3% | 12.9% | -4.75%
31 | COc1cc(C)cc2c1C(=O)C(Br)=CC2=O | 91.2% (active) | 92.3% (active) | 91.9% (active) | 91.8% (active) | 91.8% (active) | 89.8% (active)
32 | Nc1cccc(Nc2nc3ccccc3nc2NS(=O)(=O)c2ccccc2)c1 | 18.5% | 22.6% | 14.6% | -11.3% | -2.5% | -9.1%
33 | O=C1CCCc2c(O)ccc(O)c21 | 5.2% | 2.8% | -2.6% | 11.4% | 8.15% | 28.4%
34 | O=Cc1cccc2c([N+](=O)[O-])cccc12 | 55.5% | 19.5% | 32.6% | 6.95% | -1.9% | 49.5%
35 | C=CCNC(=S)Nc1ccc(OC(=O)NC(C)(C)C)cc1 | 2% | 29.4% | 26.4% | -16.8% | 25.3% | 0.1%
36 | Cc1cccc(C2=N/C(=C\c3ccccc3)C(=O)O2)c1 | 7.15% | 7.5% | 18.8% | 10.8% | 5.75% | 5.35%
37 | c1ccc2cc(N=NNc3ccc4ccccc4c3)ccc2c1 | 63.6% | -4.1% | 27.9% | -30.6% | 47.5% | 74% (active)
38 | N#CC(=C1CCN(Cc2ccccc2)CC1)c1ccccc1 | 37.2% | 12.7% | 44.8% | 47.6% | 63.5% | 35.2%
39 | CCOC(=O)C1CC1OCc1ccccc1 (stereo unspecified) | -0.2% | 11.7% | 4.9% | -15.9% | 4% | 5.3%
40 | CCCCCCOC(=O)c1ccccc1Cl | 5.75% | 9.35% | -3.05% | -16.9% | 26.4% | 34.2%
41 | Cc1nc2c3c4c(sc3nc(C)n2n1)CCCC4 | 1% | 10.3% | 22.2% | 80.4% (active) | 7.3% | 12%

From PubChem BioAssay (NCI)
